Experimental data published in ChEMBL document CHEMBL3988442, “University of Dundee, Small-Polar-MMV Screening Library” (2021).
About 13,000 (27%) of roughly 48,000 compounds showed an effect of 50% or more. Some of the results follow.

tested on: Wolbachia pipientis; experiment: Anti-Wolbachia Cell-Based Screen; type: functional; parameters: scale not given: in the data most compounds retested in dose-response had high values; conditions: 5 µM

Question: For `COCCN1CCC(CN(CC2CCCO2)C(=O)COC)CC1` (centres undefined), which “Percent Effect” value is on record?
Answer: The value was -4.712%.

Question: Which “Percent Effect” value does the source give for `O=C(CCc1ccc(Br)cc1F)NS(=O)(=O)c1ccc2c(c1)OCCO2` here?
Answer: The value was -3.282%.

Question: For `CS(=O)(=O)c1cccc(C(=O)NCC2Cc3ccccc3O2)c1` (centres undefined), which “Percent Effect” value is on record?
Answer: The value was -50.83%.

Question: For `CC(C)(C)C(O)CCNC(=O)c1ccc(F)cc1Cl` (centres undefined), which “Percent Effect” value is on record?
Answer: The value was 15.76%.

Question: With `N#CC1COCCN1S(=O)(=O)c1ccc2ccccc2c1` (centres undefined) as the compound, how does the “Percent Effect” value read?
Answer: Its value is -7.007%.

Question: For `CN(Cc1nc2ccccc2s1)C1CCCN(c2cccnn2)C1` (centres undefined), which “Percent Effect” value is on record?
Answer: The value was 143.8%.

Question: Which “Percent Effect” value does the source give for `CC1CCCCN1c1nc2c(c(=O)[nH]1)CCN(Cc1ccccc1F)C2` (centres undefined) here?
Answer: Its value is 109.6%.

Question: `CC(C)CCN(c1cn[nH]c1)S(=O)(=O)c1cccc(C#N)c1` was tested. Which “Percent Effect” value did it give?
Answer: The value was -0.3515%.

Question: `COc1ncc(NS(=O)(=O)c2cccc(C)c2)c(OC)n1` was tested. Which “Percent Effect” value did it give?
Answer: Its value is 20.6%.

Question: With `Cn1ncc2c(N[C@@H]3CS(=O)(=O)C[C@H]3O)nc(C(C)(C)C)nc21` as the compound, how does the “Percent Effect” value read?
Answer: Its value is -3.65%.

Question: `CCn1c(CC2CCN(C(=O)c3cc(C(C)C)nn3C)CC2)n[nH]c1=O` was tested. Which “Percent Effect” value did it give?
Answer: The value was 0.9199%.

Question: How did the “Percent Effect” value turn out when `CCN(C(C)=O)C1CCN(c2nccc(CCC(F)(F)F)n2)C1` (centres undefined) was run?
Answer: Its value is -1.785%.

Question: How did the “Percent Effect” value turn out when `O=S(=O)(c1ccc(F)cc1)N1CCCC1c1cc[nH]n1` (centres undefined) was run?
Answer: Its value is 93.9%.

Question: With `COc1cccc(-c2nccnc2C2CCN(C(C)=O)CC2)c1` as the compound, how does the “Percent Effect” value read?
Answer: The value was -11.4%.

Question: How did the “Percent Effect” value turn out when `CCCc1nc(CN2CCN(C(C)c3nc(C4CC4)no3)CC2)no1` (centres undefined) was run?
Answer: Its value is 124.6%.

Question: With `CCc1ccc2c(c1)C(CCNC(=O)Cc1ccc(F)cc1)C(=O)N2` (centres undefined) as the compound, how does the “Percent Effect” value read?
Answer: The value was 3.277%.

Question: For `Cn1ccnc1C1(O)CCCN(Cc2ccncc2)CC1` (centres undefined), which “Percent Effect” value is on record?
Answer: The value was 94.34%.

Question: For `CCn1cc(S(=O)(=O)N2CCN(S(=O)(=O)c3ccc(Br)s3)CC2)cn1`, which “Percent Effect” value is on record?
Answer: The value was 99.05%.

Question: For `O=S(=O)(NCC1(O)CCOc2ccccc21)c1ccccc1F` (centres undefined), which “Percent Effect” value is on record?
Answer: The value was 0%.

Question: `CN(C1CCN(c2ccccn2)CC1)S(=O)(=O)c1cccc(F)c1` was tested. Which “Percent Effect” value did it give?
Answer: The value was 13.53%.

Question: How did the “Percent Effect” value turn out when `O=C1CC2(CCCCC2)C(=O)N1CC(O)COCc1ccccc1F` (centres undefined) was run?
Answer: The value was -27.41%.

Question: How did the “Percent Effect” value turn out when `O=C(CCc1cc(Cl)no1)N1CCCCC1CCn1ccnc1` (centres undefined) was run?
Answer: The value was -6.627%.

Question: For `Cc1nc(CN2CCc3nn(C(C)C)c(=O)cc3C2)oc1C`, which “Percent Effect” value is on record?
Answer: The value was -3.167%.

Question: `Cn1cnc2c1C(COCc1cccnc1)N(Cc1nccs1)CC2.O=C(O)C(F)(F)F.O=C(O)C(F)(F)F.O=C(O)C(F)(F)F` (centres undefined) was tested. Which “Percent Effect” value did it give?
Answer: The value was 0.7375%.

Question: How did the “Percent Effect” value turn out when `CC(C)(C)c1cn2nc(N3CCCCC3Cn3cncn3)sc2n1` (centres undefined) was run?
Answer: Its value is 11.04%.

Question: How did the “Percent Effect” value turn out when `CCSc1ccc(C(=O)N2CCCCC2C(=O)N2CCCC2)cn1` (centres undefined) was run?
Answer: Its value is 151.8%.

Question: With `NCc1ccc(Oc2cccc(Cl)c2Cl)cc1` as the compound, how does the “Percent Effect” value read?
Answer: Its value is -2.508%.

Question: For `COC(=O)c1ccc(CNCc2ccn(C)n2)cc1`, which “Percent Effect” value is on record?
Answer: Its value is 138.6%.

Question: For `O=C(O)C1(Cc2cccc(-c3ccc(F)c(F)c3)c2)CCOCC1`, which “Percent Effect” value is on record?
Answer: The value was -9.122%.

Question: With `Cc1ccnc(NS(=O)(=O)c2cc(C(N)=O)n(C)c2)c1` as the compound, how does the “Percent Effect” value read?
Answer: The value was 8.268%.

Question: How did the “Percent Effect” value turn out when `O=C(NC1CCN(CC2CC2)C1)c1ccc(C(=O)c2cc[nH]c2)cc1` (centres undefined) was run?
Answer: The value was 2.424%.

Question: With `CS(=O)(=O)N1C[C@@H](Oc2ccccn2)[C@H]2OCCC[C@H]21.O=C(O)C(F)(F)F` as the compound, how does the “Percent Effect” value read?
Answer: Its value is 12.05%.

Question: How did the “Percent Effect” value turn out when `O=C(Nc1cccc(C(F)(F)F)c1)C1CC(=O)N(Cc2ccccn2)C1` (centres undefined) was run?
Answer: Its value is 6.876%.

Question: Which “Percent Effect” value does the source give for `CCCc1nnnn1CC(=O)NCc1cccc(C)c1` here?
Answer: Its value is 98.23%.

Question: For `COc1c(CNC(c2ccc(F)cc2)C(C)(C)C)c(C)nn1C` (centres undefined), which “Percent Effect” value is on record?
Answer: Its value is 23.53%.

Question: `O=C(Cn1cc(-c2ccccc2)cn1)N1CCNC1=O` was tested. Which “Percent Effect” value did it give?
Answer: Its value is 110%.

Question: How did the “Percent Effect” value turn out when `COCCC(=O)N1CCN(CC2CC2)c2ccccc21` was run?
Answer: Its value is -5.529%.

Question: How did the “Percent Effect” value turn out when `O=C(NCC(O)c1cccc(F)c1)C1CCN(C(=O)C2CCC2)CC1` (centres undefined) was run?
Answer: The value was -0.7968%.

Question: For `CNc1cc(C(=O)N2CCCCC2CCn2ccnc2C)ccn1` (centres undefined), which “Percent Effect” value is on record?
Answer: The value was 14.21%.

Question: `CCCC(=O)N1CC[C@@H]2[C@H](CC1)N(Cc1cccc(C)n1)CCS2(=O)=O.O=C(O)C(F)(F)F` was tested. Which “Percent Effect” value did it give?
Answer: The value was 0.2499%.

Question: With `CCC(CNC(=O)c1cc(OC)ccc1Br)N1CCc2ccccc2C1` (centres undefined) as the compound, how does the “Percent Effect” value read?
Answer: The value was -23.56%.

Question: For `Cc1csc(CNC(=O)NCCc2ccc3c(c2)OCCO3)n1`, which “Percent Effect” value is on record?
Answer: Its value is -0.3298%.

Question: How did the “Percent Effect” value turn out when `CCN1CCCc2cc(CN3CCc4nc(C)[nH]c(=O)c4C3)ccc21` was run?
Answer: The value was 122.7%.

Question: For `CS(=O)(=O)NC1CCCN(Cc2ccccn2)C1` (centres undefined), which “Percent Effect” value is on record?
Answer: The value was -8.857%.

Question: How did the “Percent Effect” value turn out when `COCCCN1CC2(CCC1=O)CCN(Cc1cc(C)no1)CC2` was run?
Answer: Its value is -12.58%.

Question: With `Cc1nc(CN2CCC23CCN(Cc2ccoc2)CC3)cs1` as the compound, how does the “Percent Effect” value read?
Answer: Its value is 97.06%.

Question: How did the “Percent Effect” value turn out when `Cc1occc(=O)c1OCc1noc(C(=O)NCC2CC2)n1` was run?
Answer: The value was 118%.

Question: How did the “Percent Effect” value turn out when `CCS(=O)(=O)CC(=O)NC(c1ccccc1)C1CCCC1` (centres undefined) was run?
Answer: Its value is 90.5%.

Question: `c1ccc(CCCN2CC[C@H](c3nnc(-c4ccccc4)o3)C2)cc1` was tested. Which “Percent Effect” value did it give?
Answer: Its value is -1.621%.
